Reference: PubChem BioAssay (NCATS)
Results filed as inconclusive are left out. Activity calls are given as the source filed them. The call rests on the fitted dose curve; in most records, active means well fitted curve in the direction sought with a large enough effect; inconclusive means small, poorly fitted or top-dose-only effect, or another doubt; inactive means no such curve, though single readings can be large; an effect the other way counts as inactive or inconclusive.

Key:
CRL-7250 = normal cell line; experiment: Cytotoxic Profiling of Annotated Libraries Using Quantitative High-Throughput Screening (AID 1296008); conditions: Five cell lines viability, CellTiter-Glo ATP luminescence, 48-72 h; max response: stronger effect = lower value; further: nearly all actives have a fitted effect of over 60% in size; on max response: on the % scale 0 is the no-effect control and ±100 the full control effect
Summary of the method: (§1)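 Cells exposed to compounds for 48 or 72 hr at 37 degrees Celsius. Viability read as ATP-coupled luminescence with CellTiter-Glo after 10 min at room temperature.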

HEK293 = experiment: as above; conditions: Five cell lines viability, CellTiter-Glo ATP luminescence, 48-72 h; max response: stronger effect = lower value
Summary of the method: as §1

HaCat [1] = experiment: as above; conditions: Five cell lines viability, CellTiter-Glo ATP luminescence, 48-72 h; max response: stronger effect = lower value
Summary of the method: as §1

KB-3-1 = experiment: as above; conditions: Five cell lines viability, CellTiter-Glo ATP luminescence, 48-72 h; max response: stronger effect = lower value
Summary of the method: as §1

NIH3T3 = experiment: as above; conditions: Five cell lines viability, CellTiter-Glo ATP luminescence, 48-72 h; max response: stronger effect = lower value
Summary of the method: as §1

HACAT [2] = experiment: qHTS assay to identify novel small-molecules to repurpose for Merkel cell carcinoma treatment (AID 1296009); conditions: MCC and control cell lines, CellTiter-Glo viability, 72 h; at 44.8 µM (top of the series) unless noted; further: nearly all actives have a fitted effect of over 60% in size
Summary of the method: (§2)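 Cells were treated for 72 hr at 37 degree celsius with compounds in 8- or 11-point dose response. Viability was read by CellTiter-Glo luminescence, normalized to no-cell (cytotoxicity) and DMSO controls.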

HEK293T = experiment: as above; conditions: MCC and control cell lines, CellTiter-Glo viability, 72 h; series mostly up to 44.8 µM
Summary of the method: as §2

C33A = experiment: Primary qHTS to identify gynecologic anti-cancer compounds using libraries of approved drugs and bioactive compounds (AID 1345084); conditions: Gynecologic cancer cell panel viability, ATPlite luminescence, 48 h; series mostly up to 57.5 µM; further: on the % scale 0 is the no-effect control and ±100 the full control effect; nearly all actives have a fitted effect of over 55% in size
Summary of the method: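 Cells, 1,000 per well, plated 16 h, then exposed 48 h at 37 C to compounds. Viability by ATPlite luminescence after 15 min at room temperature.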

C/C=C(\C)C(=O)O[C@H]1[C@H](O)[C@]2(COC(C)=O)[C@H](O)C[C@]3(C)C(=CCC4[C@@]5(C)CC[C@H](O[C@@H]6O[C@H](C(=O)O)[C@@H](O[C@@H]7O[C@H](CO)[C@@H](O)[C@H](O)[C@H]7O)[C@H](O)[C@H]6O[C@@H]6O[C@H](CO)[C@@H](O)[C@H](O)[C@H]6O)[C@](C)(CO)C5CC[C@]43C)[C@@H]2CC1(C)C (some centres not stated)
inactive: max response (CRL-7250) -9.07% | outcome (HEK293) | outcome (HaCat [1]) | outcome (KB-3-1) | max response (NIH3T3) 2.26% | outcome (HACAT [2]) inactive [at 9.27 µM] | outcome (HEK293T) inactive [at 9.27 µM] | activity change, negative = cytotoxicity (C33A) 1.25% [at 11.6 µM]

COC(=O)C1C(CC(C)=O)C=CC(O)C12Oc1cc(C)cc(O)c1C2=O (configuration not stated)
inactive: max response (CRL-7250) -4.03% | outcome (HEK293) | outcome (HaCat [1]) | max response (KB-3-1) 4.45% | max response (NIH3T3) 3.58% | outcome (HACAT [2]) | Potency (HEK293T) | Potency (C33A)

CC(C)(O)C1CCC2(C)C3C(O)C4C(C13)C42CO (configuration not stated)
inactive: outcome (CRL-7250) | outcome (HEK293) | outcome (HaCat [1]) | max response (KB-3-1) 9.17% | max response (NIH3T3) 0.322% | outcome (HACAT [2]) | Potency (HEK293T) | Potency (C33A)

Nc1ncnc2c1ncn2[C@H]1CCCO1
inactive: max response (CRL-7250) -0.0341% | outcome (HEK293) | outcome (HaCat [1]) | outcome (KB-3-1) | outcome (NIH3T3) | outcome (HACAT [2]) | Potency (HEK293T) | Potency (C33A)

C=C1C(=O)OC2/C=C(\C)CC/C=C(\C(=O)O)CC/C=C(\C)CCC12 (configuration not stated)
inactive: outcome (CRL-7250) | outcome (HEK293) | outcome (HaCat [1]) | max response (KB-3-1) 5.52% | max response (NIH3T3) 2.63% | outcome (HACAT [2]) | Potency (HEK293T) | Potency (C33A)

CCC1CC2C(C)=CC3CCCCC3C2(C)C2(OC(=O)C(C)(O)OC2=O)O1 (configuration not stated)
inactive: max response (CRL-7250) 0.081% | outcome (HEK293) | outcome (HaCat [1]) | outcome (KB-3-1) | max response (NIH3T3) 1.16% | outcome (HACAT [2]) | Potency (HEK293T) | Potency (C33A)

CCCCCCc1cccc(NC(=O)[C@H](N)CCP(=O)(O)O)c1
inactive: outcome (CRL-7250) | outcome (HEK293) | outcome (HaCat [1]) | outcome (KB-3-1) | max response (NIH3T3) -1.22% | outcome (HACAT [2]) inactive [at 9.27 µM] | outcome (HEK293T) inactive [at 9.27 µM] | activity change, negative = cytotoxicity (C33A) 10.1% [at 11.6 µM]

NCCCC[C@H](NC(=O)[C@@H]1Cc2ccccc2CN1C(=O)CCC(=O)c1ccccc1)C(=O)NCC(c1ccccc1)c1ccccc1
inactive: outcome (CRL-7250) | outcome (HEK293) | outcome (HaCat [1]) | outcome (KB-3-1) | max response (NIH3T3) 3.99% | outcome (HACAT [2]) | Potency (HEK293T) | Potency (C33A)

C/C=C(\C)C(=O)O[C@@H]1CC2[C@@H](CC=C3C[C@@H](O[C@H]4C[C@H](OC)[C@H](O[C@H]5C[C@H](OC)[C@H](O[C@H]6C[C@H](OC)[C@H](O[C@H]7C[C@@H](OC)[C@H](O[C@@H]8O[C@H](CO)[C@@H](O)[C@H](O)[C@H]8O)[C@@H](C)O7)[C@@H](C)O6)[C@@H](C)O5)[C@@H](C)O4)CC[C@@]32C)[C@@]2(O)CC[C@H](C(C)=O)[C@@]12C (some centres not stated)
inactive: max response (CRL-7250) 2.31% | outcome (HEK293) | outcome (HaCat [1]) | max response (KB-3-1) -8.02% | max response (NIH3T3) 0.771% | outcome (HACAT [2]) inactive [at 9.27 µM] | outcome (HEK293T) inactive [at 9.27 µM] | activity change, negative = cytotoxicity (C33A) 1.71% [at 6.55 µM]

COc1cc(C2Oc3c(OC)cc(CCCO[C@@H]4O[C@H](CO)[C@@H](O)[C@H](O)[C@H]4O)cc3C2CO)ccc1O (some centres not stated)
inactive: max response (CRL-7250) -0.0218% | outcome (HEK293) | outcome (HaCat [1]) | max response (KB-3-1) 1.37% | max response (NIH3T3) 3.22% | outcome (HACAT [2]) inactive [at 17.4 µM] | Potency (HEK293T) | Potency (C33A)

CO[C@H]1C=C2C(CC[C@H](O[C@@H]3O[C@H](CO)[C@@H](O)[C@@H](O)[C@H]3O)C2(C)C)[C@]2(C)CC[C@]3(C)C([C@H](C)C(O)C(C=C(C)C)O[C@@H]4O[C@H](CO)[C@@H](O)[C@@H](O)[C@H]4O)CC[C@@]3(C)C12 (some centres not stated)
inactive: max response (CRL-7250) -4.36% | outcome (HEK293) | outcome (HaCat [1]) | max response (KB-3-1) 6.33% | max response (NIH3T3) 3.68% | outcome (HACAT [2]) inactive [at 9.27 µM] | outcome (HEK293T) inactive [at 9.27 µM] | activity change, negative = cytotoxicity (C33A) -3.11% [at 11.6 µM]

Cc1[nH]cnc1C1CCN(c2nc3cccc4c3n2CCC4=O)CC1
inactive: outcome (CRL-7250) | outcome (HEK293) | outcome (HaCat [1]) | max response (KB-3-1) 2.43% | outcome (NIH3T3) | outcome (HACAT [2]) | Potency (HEK293T) | Potency (C33A)

OCCc1ccc(O[C@@H]2O[C@H](CO)[C@@H](O)[C@H](O)[C@H]2O)c(O)c1
inactive: max response (CRL-7250) 1.68% | outcome (HEK293) | outcome (HaCat [1]) | outcome (KB-3-1) | max response (NIH3T3) -4.15% | outcome (HACAT [2]) | Potency (HEK293T) | Potency (C33A)

CC(=O)OC[C@@]12[C@H](O)C[C@]3(C)C(=CCC4[C@@]5(C)CC[C@H](O[C@@H]6O[C@H](C(=O)O)[C@@H](O[C@@H]7O[C@H](CO)[C@@H](O)[C@H](O)[C@H]7O)[C@H](O)[C@H]6O[C@@H]6O[C@H](CO)[C@@H](O)[C@H](O)[C@H]6O)[C@](C)(CO)C5CC[C@]43C)[C@@H]1CC(C)(C)[C@@H](OC(C)=O)[C@@H]2O (some centres not stated)
inactive: outcome (CRL-7250) | outcome (HEK293) | outcome (HaCat [1]) | max response (KB-3-1) 6.14% | max response (NIH3T3) 0.485% | outcome (HACAT [2]) inactive [at 9.27 µM] | outcome (HEK293T) inactive [at 9.27 µM] | activity change, negative = cytotoxicity (C33A) -7.61% [at 11.6 µM]
